According to PubChem BioAssay AID1963321 (National Center for Advancing Translational Sciences (NCATS), 2024):
Records with an inconclusive call do not appear. Entries that show only a call come without a potency. Active and inactive are the calls of the source. The call rests on the fitted dose curve.

The molecules below were run against cAMP-dependent protein kinase catalytic subunit alpha (Homo sapiens) (UniProt P17612) (assay: Protein Kinase A (PKA-HiBiT) enzymatic inhibition screen - Functional assay). Settings: luminescence; series mostly up to 57.5 µM.
Source text: National Center for Advancing Translational Sciences (NCATS),
National Institute of Health (NIH), Maryland
Discovery and optimization of novel protein-binding ligands underlies many of the methods and applications of biology, drug discovery, clinical diagnostics, and environmental toxicology. Assays for detecting the interaction of, for example, a molecule with a macromolecular target also referred to here as the target of interest (TOI) is dependent on a compatible output technology. Depending on the nature and knowledge surrounding the TOI, whether a receptor, enzyme, regulatory subunit or scaffold, or a sequence-defined nucleic acid folded into a complex tertiary structure, assay strategies can vary widely.
Here we exploit ligand-biased changes in the structural dynamics of the target protein to control reporter alpha complementation allowing a non-competitive, non-functional, non-separation measure of ligand-target interaction.
Using a chemical library of >1,200 compounds enriched for scaffolds known to be associated with the inhibition of firefly luciferase (FLuc) activity (PubChem AIDs 2309) we first illustrate and compare the Structural Dynamics Response (SDR) assay vs. the standard functional FLuc enzyme assay (2). Secondly, we show the specificity and sensitivity of the SDR for the Abelson tyrosine kinase (ABL1) compared to the serine/threonine protein kinase A, using an enriched chemical library of 128 compounds selected, in part, for activity annotated with ABL1 kinase activity using the Pharos database (3).
(1) A. S. Dixon et al., NanoLuc Complementation Reporter Optimized for Accurate Measurement of Protein Interactions in Cells. ACS Chem Biol 11, 400-408 (2016).
Chemistry & Biology, 19, 1060 - 1072 (2012).
(3) K. J. Kelleher et al., Pharos 2023: an integrated resource for the understudied human proteome. Nucleic Acids Res 51, D1405-D1416 (2023).
PROTOCOL TABLE (as described by Inglese J, Shamu CE and Guy RK. 2007)
SEQUENCE No. (e.g., 1, 2, 3, etc.); […] (e.g., C. elegans, Compounds, Incubation, Read, etc.); VALUE and DESCRIPTION.
1. Reagent. Dispense 4 uL PKA-N-HiBiT enzyme per well at a final enzyme concentration of 10 nM in buffer with 87.5 uM ATP (functional assay) into columns 2-48 of four replicate Greiner 1536-well white,solid bottom high base, medium plates per assay. Dispense respective buffer without enzyme at 4 uL/well in column 1 of assay plates using BioRaptr 2.
2. Compounds. Library compounds added at 23 nL/well by pin transfer. DMSO neutral control and H-89 positive control added at 25 nL/well, transfer by Mosquito dispenser.
3. Incubation. Incubate enzyme and compounds at room temperature for 30 min, protect from light.
4. Reagent. (Functional assay) Transfer 25 nL of kemptide peptide substrate to each well of four replicate kinase assay plates with Mosquito dispenser.
5. Incubation. (Functional assay) Kinase Enzyme incubated with peptide substrate for 3 h at room temperature, protected from light.
6. Reagent. (Functional assay) Add 4 uL/well of Kinase-Glo Plus reagent (Promega) to kinase activity assay plates.
7. Detector. (Functional assay) Luminescence measured using CCD-based camera (ViewLux) with settings as follows: Exposure, 1 sec; Gain, High; Speed, Slow; Binning, 2X.
Inglese J, Shamu CE and Guy RK, Reporting data from high throughput screening of small molecule libraries, Nature Chemical Biology, 2007, 3(8): 438-441. doi.org/10.1038/nchembio0807-438.

Row | SMILES | Potency | activity change, negative = inhibition
1 | Cc1ncc(NC(=O)c2ccc(CN3CCN(C)CC3)c(C(F)(F)F)c2)cc1Nc1nccc(-c2cccnc2)n1 | inactive | 
2 | Nc1ncccc1-c1nc2ccc(-c3ccccc3)nc2n1-c1ccc(C2(N)CCC2)cc1 | inactive | 
3 | Cc1nc2ccc(-n3ncc(C(=O)c4cc5ccccc5[nH]4)c3N)cc2[nH]1 | inactive | 
4 | COc1ccc(-n2c(C)c([N+](=O)[O-])c3ccc(O)cc32)cc1 | inactive | 
5 | Cc1c(Cl)cccc1S(=O)(=O)Nc1nc(NCCc2ccccc2)nc2c1CN(Cc1ccccc1)CC2 | inactive | 
6 | CCOc1ccn(-c2ccc(F)cc2)c(=O)c1C(=O)Nc1ccc(Oc2ccnc(N)c2Cl)c(F)c1 | 15.3 nM (active) | 
7 | COC(=O)Nc1ccc(-c2nc(N3CCOCC3)c3cnn(C4CCN(C(=O)OC)CC4)c3n2)cc1 | inactive | 
8 | CN1CCN(C2CCC(n3cc(-c4ccc(Oc5ccccc5)cc4)c4c(N)ncnc43)CC2)CC1 (stereo not given) | inactive | 
9 | O=C(NCCO)c1cccc(-c2cc(Nc3ccc(OC(F)(F)F)cc3)ncn2)c1 | inactive | 
10 | O=C(Nc1ccc(OC(F)(F)F)cc1)c1sccc1NCc1ccnc2ccccc12 | inactive | 
11 | O=C(c1cccc(Cl)c1F)N1CCN(Cc2cccc(Nc3nccs3)n2)CC1 | inactive | 
12 | Cc1cccc(/C=N/Nc2cc(N3CCOCC3)nc(OCCc3ccccn3)n2)c1 | inactive | 
13 | FC(F)(F)c1ccc(/C=C/c2nc(COc3ccc(CCCCn4ccnn4)cc3)co2)cc1 | inactive | 
14 | CC(C)(C)n1nc(-c2cccc3ccccc23)c2c(N)ncnc21 | inactive | 
15 | CNC(=O)c1ccccc1Sc1ccc2c(/C=C/c3ccccn3)n[nH]c2c1 | inactive | 
16 | Cc1ccc(NC(=O)c2ccc(CN3CCN(C)CC3)cc2)cc1Nc1nc(-c2cccnc2)cs1 | inactive | 
17 | O=S(=O)(/N=C/c1c(O)ccc2ccccc12)c1cccs1 | inactive | 
18 | Nc1ncc(-c2cnn(CCO)c2)c2scc(-c3ccc(NC(=O)Nc4cccc(F)c4)cc3)c12 | inactive | 
19 | Cc1[nH]c(/C=C2\C(=O)Nc3ccc(S(=O)(=O)Cc4c(Cl)cccc4Cl)cc32)c(C)c1C(=O)N1CCC[C@@H]1CN1CCCC1 | inactive | 
20 | Cn1cc(-c2cc3c(N4CCN(c5ncc([C@@](C)(N)c6ccc(F)cc6)cn5)CC4)ncnn3c2)cn1 | inactive | 

Row | SMILES | Potency | activity change, negative = inhibition
21 | C=CC(=O)Nc1cc2c(Nc3ccc(F)c(Cl)c3)ncnc2cc1OCCCN1CCOCC1 | inactive | 
22 | CC(C)(NS(=O)(=O)c1ccc2c(Cl)cnc(N=C(N)N)c2c1)C(=O)O | inactive | 
23 | COc1cc2ncnc(Nc3ccc(F)c(Cl)c3)c2cc1OCCCN1CCOCC1 | inactive | 
24 | COc1cc2ncnc(-n3nc(-c4ccccn4)nc3N)c2cc1OC | inactive | 
25 | Cc1cc(Nc2ncc3c(n2)N(C)C(=O)N(c2cc(NC(=O)c4cccc(C(F)(F)F)c4)ccc2C)C3)n(C)n1 | inactive | 
26 | COc1cc(NC(=O)c2cccc(-n3cc(NC(=O)Nc4cccc(C)c4)cn3)c2)cc(OC)c1OC | inactive | 
27 | c1ccc2c(-c3cnn4cc(-c5ccc(N6CCNCC6)cc5)cnc34)ccnc2c1 |  | 8.42% [at 6.37 µM] (inactive)
28 | CO[C@H]1/C=C/O[C@@]2(C)Oc3c(C)c(O)c4c(O)c(c(/C=N\N5CCN(C6CCCC6)CC5)c(O)c4c3C2=O)NC(=O)/C(C)=C\C=C\[C@H](C)[C@H](O)[C@@H](C)[C@@H](O)[C@@H](C)[C@H](OC(C)=O)[C@@H]1C | inactive | 
29 | Cc1cc(O)c2c(c1)C(=O)c1cc(O)cc(O)c1C2=O | inactive | 
30 | CC(C)n1nc(-c2cc3cc(O)ccc3[nH]2)c2c(N)ncnc21 | inactive | 
31 | Cc1cn(-c2cc(F)cc(NC(=O)c3ccc(C)c(Nc4nccc(-c5cccnc5)n4)c3)c2)cn1 | inactive | 
32 | CSc1cccc(Nc2ncc3cc(-c4c(Cl)cccc4Cl)c(=O)n(C)c3n2)c1 | inactive | 
33 | Nc1ncnc2c1c(-c1cnc3[nH]ccc3c1)nn2C1CCCC1 | inactive | 
34 | COc1cc(N2CCOCC2)ccc1Nc1ncc(Cl)c(Nc2ccccc2NS(C)(=O)=O)n1 | inactive | 
35 | COc1cc2c(Oc3ccc4[nH]c(C)cc4c3F)ncnc2cc1OCCCN1CCCC1 | inactive | 
36 | O=c1cc(N2CCOCC2)nc2c3ccccc3ccn12 | inactive | 
37 | O=C(NC1CCNCC1)c1[nH]ncc1NC(=O)c1c(Cl)cccc1Cl | inactive | 
38 | C=CC(=O)N1CCC(Oc2cc3c(Nc4ccc(Cl)c(Cl)c4F)ncnc3cc2OC)CC1 | inactive | 
39 | Cc1ccc(C(=O)Nc2ccc(CN3CCN(C)CC3)c(C(F)(F)F)c2)cc1C#Cc1cnc2[nH]ncc2c1 | inactive | 
40 | CNC(=O)c1ccccc1Nc1nc(Nc2ccc(N3CCOCC3)cc2OC)ncc1Cl | inactive | 
